The nature of experiment [1]: inhibitors of TNFa-induced NFkB p65 translocation, primary screen, imaging, HUVEC, MLSMR starter and 10KST1 sets (AID 438;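 active = inhibition above 20% together with a positive visual image hit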;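 also: compound added about 3h40 before a 20 min TNFalpha stimulation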;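 as to inhibition: signal is the nuclear over cytoplasmic p65 intensity ratio per well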). The conditions noted are these: HUVEC TNFa-induced p65 nuclear translocation; cell count: measured here: nuclei count (cytotoxicity indicator), at 2.08 µM; inhibition: at 2 µM, stronger effect = higher value, 0% TNFa-plus-vehicle, 100% no-TNFa wells.
Experiment [2] can be described thus: inhibitors of mutant huntingtin aggregation, primary screen, imaging, exon1htt(103Q)mCFP cells, high-content imaging (AID 483;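 active = visual image review flags a hit and inhibition of aggregation exceeds 20%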;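 also: compound exposure lasted 3 days before fixation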;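 as to nuclei count: percent of the per-plate median nuclei count of sample wells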). The conditions noted are these: exon1htt(103Q)mCFP cell line, aggregate imaging, at 2 µM; inhibition of aggregation: stronger effect = higher value; nuclei count: measured here: cell count, toxicity.
A short description of experiment [3]: inhibitors of E-selectin induction by TNFa, primary screen, imaging, HUVEC, immunofluorescence, MLSMR starter and 10KST1 sets (AID 487;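 active = visually confirmed hit in the image check and inhibition above 20%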;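 as to inhibition: signal is fraction of cell area covered by stained E-selectin grains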;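 as to nuclei count: 100% = median nuclei count of all wells on the same plate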). The following applies: HUVEC TNFalpha-induced E-selectin immunofluorescence imaging, at 2 µM; inhibition: stronger effect = higher value; nuclei count: measured here: cell number, toxicity.
Experiment [4] is described as follows: DUSP6 inhibitors restoring Erk phosphorylation by chemical complementation, primary imaging in DUSP6-transfected HeLa (AID 609).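 As to inhibition: phospho-Erk level distribution per well compared with pooled transfected vehicle control wells.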 The conditions noted are these: HeLa MKP-3 transfected, phospho-Erk imaging KS statistic, at 10 µM, cells stimulated with TPA for 15 min.
The target of experiment [5] is Dual specificity protein phosphatase 6 (Homo sapiens) (UniProt Q16828). The description is as above. The following applies: HeLa MKP-3 transfected, phospho-Erk imaging KS statistic; at 10 µM; stronger effect = higher value; cells stimulated with TPA for 15 min.
Experiment [6] deals with Voltage-gated potassium channel subunit beta-2 (Rattus norvegicus) (UniProt P62483). Kind of experiment: KvBeta enzyme negative modulators, primary screen, biochemical, NADPH fluorescence (AID 622;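 active = fluorescence slope higher than the sample average by over 3 SD, cut at about -0.22 in these data, passing the limit was not always enough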;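 also: slope of raw intensity against log time taken from 70 to 1610 s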). The following applies: recombinant KvBeta, 4-cyanobenzaldehyde reduction, at 10 µM, stronger effect = higher value.
Experiment [7] shares this target. Kind of experiment: KvBeta positive modulators, primary screen, biochemical, NADPH fluorescence (AID 623;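 active = NADPH fluorescence slope more negative than the mean of all samples by about 3 SD, 99.7% confidence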;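 also: fluorescence intensity change per second fitted from 20 to 320 s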). The following applies: Recombinant KvBeta, NADPH fluorescence decrease slope, 10 min; at 10 µM; stronger effect = lower value.
Experiment [8] deals with Alpha-2C adrenergic receptor (Homo sapiens) (UniProt P18825). Kind of experiment: modulators of alpha2C/GIRK thallium flux, primary screen, cell-based, HEK293 alpha2C/GIRK1/2 (AID 624;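 active = fluorescence slope after compound addition differing from the mean of all screened samples at 99.7% confidence, in either direction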;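 also: slope of fluorescence ratio to pre-addition baseline per second over 15 to 24 s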). The conditions noted are these: thallium flux BTC fluorescence, at 10 µM, actives lie on both sides.
Experiment [9] can be described thus: inhibitors of Chlamydomonas gravitaxis, primary screen, whole organism, Chlamydomonas reinhardtii, WT vs cilia-less mutant, absorbance, 96-well (AID 463189;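 active = inhibition at or above 50% relative to wild type and mutant plate controls; inactive = inhibition below 50%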;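 also: 0% = wild type cc124 cells in DMSO and 100% = ciliumless bld1 mutant cells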). The conditions noted are these: OD600 absorbance, 2 days, at 10 µM, stronger effect = higher value.
A short description of experiment [10]: inhibitors of Sendai virus-induced IRF3 signaling, primary screen, TLR/RLR signaling modifier project, cell-based, Sendai virus stimulus, luciferase, 10K MLSCN set (AID 602276;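 active = inhibition at or above 50% at 10 µM; inactive = inhibition below 50%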;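 also: firefly luciferase from ISG56 promoter only with Renilla not read in this screen; 0% = Sendai virus plus DMSO and 100% = medium plus DMSO without virus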). The following applies: HEK293 RL24 IRF3 luciferase reporter, at 10 µM, stronger effect = higher value. Background: Reporter assays use an easily measured gene product as a stand-in for the process of interest.

Experiment [11] can be described thus: inhibitors of poly I:C-induced TLR3 signaling, primary screen, cell-based, poly I:C stimulus, luciferase, 10K MLSCN set (AID 602277;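 active = inhibition of the reporter signal at or above 50%; inactive = inhibition below 50%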). The following applies: HEK293-TLR3 RL24 IRF3 luciferase reporter, at 10 µM, stronger effect = higher value.
Experiment [12] addresses Solute carrier family 12 member 5 (Homo sapiens) (UniProt Q9H2X9). The experiment in a line: KCC2 modulators in sodium-free buffer, confirmation, cell-based, HEK293 KCC2, thallium flux, secondary assay (AID 1713;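 active = thallium flux slope above the same plate's solvent-only control mean plus 3 SD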). The following applies: FluoZin2 fluorescence, at 10 µM, stronger effect = higher value.
For experiment [13] the target is unchanged. Kind of experiment: KCC2 modulators without ouabain present, confirmation, cell-based, HEK293 KCC2, thallium flux, FluoZin2, secondary assay 2 (AID 1715;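 active = thallium flux slope more than 3 SD above or below the plate's solvent-only control mean, mostly below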;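 also: raw slope with 0.1% DMSO as baseline and bumetanide as block control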). The conditions noted are these: HEK293-KCC2, thallium flux FluoZin2 fluorescence; at 10 µM; actives lie on both sides; F/F0 rise rate, 10–20 s post-thallium.
Experiment [14] in a line: thallium flux modulation in parental HEK cells, confirmation, counter-screen for KCC2 modulator project, cell-based, counterscreen 1 (AID 1716;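 active = thallium flux rate significantly above the same plate's solvent-only control wells, beyond their mean plus 3 SD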). The conditions noted are these: HEK293 parental cells, thallium flux FluoZin2, ouabain; at 10 µM; baseline-ratio fluorescence slope, 10–20 s after thallium.
The target of experiment [15] is Solute carrier family 12 member 5 (Homo sapiens) (UniProt Q9H2X9). Kind of experiment: KCC2 inhibitors and activators, ouabain retest, confirmation, HEK-KCC2 cells (AID 1717;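 active = thallium flux slope beyond 3 SD from same-plate DMSO control mean in most replicates, usually higher, sometimes lower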;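 also: slope of initial-normalized fluorescence between seconds 10 and 20 after thallium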). The following applies: HEK293-KCC2, thallium flux FluoZin2 fluorescence, at 10 µM, bidirectional: low = inhibitor, high = activator.
A short description of experiment [16]: native HEK Tl+ uptake effects, second counter-screen – HEK cells, counterscreen 2, counter-screen for KCC2 modulator project, confirmation (AID 1718;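 active = thallium flux slope above the same plate's solvent-control mean plus 3 SD in both duplicate wells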;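 also: run without ouabain in cells lacking the KCC2 cotransporter; slope of fluorescence scaled to its starting value between 10 and 20 s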). The following applies: HEK293 parental, thallium flux FluoZin-2 fluorescence slope; at 10 µM. (In general: Counterscreens check selectivity or assay interference.)
The nature of the next experiment: PubChem AID 1714.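 Also: raw slope of fluorescence over initial fluorescence between 10 and 20 s after thallium.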 The following applies: HEK293-KCC2 + bumetanide/ouabain, thallium flux FluoZin2; at 10 µM; stronger effect = higher value.
Where [17] appears, read: measured here: cell density z-score.
The mark [18] stands for this setting: measured here: nuclear c-Myc green intensity z-score.
[19] abbreviates: measured here: nuclear pErk red intensity z-score, stronger effect = higher value.

The list shows a part of the results. Inconclusive results are not listed. Active and inactive are the calls of the source.

These results are taken from PubChem BioAssay.

Broadly, the inhibition is the change of the read-out against control, counted positive when it falls.

Chain of Alpha-2C adrenergic receptor (Homo sapiens) (P18825 whole entry, looked up): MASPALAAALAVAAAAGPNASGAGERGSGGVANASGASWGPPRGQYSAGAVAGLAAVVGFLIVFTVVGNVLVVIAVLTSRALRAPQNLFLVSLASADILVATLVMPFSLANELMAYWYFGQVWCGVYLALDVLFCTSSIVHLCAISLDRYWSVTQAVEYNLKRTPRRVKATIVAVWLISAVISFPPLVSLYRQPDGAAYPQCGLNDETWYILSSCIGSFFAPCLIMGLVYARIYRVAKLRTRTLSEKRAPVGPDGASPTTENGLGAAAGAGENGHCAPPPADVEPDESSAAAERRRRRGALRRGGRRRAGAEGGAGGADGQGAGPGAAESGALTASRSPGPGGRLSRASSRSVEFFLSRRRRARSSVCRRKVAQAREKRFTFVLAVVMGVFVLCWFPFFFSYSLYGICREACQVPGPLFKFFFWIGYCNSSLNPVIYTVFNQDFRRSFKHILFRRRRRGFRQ
Chain of Dual specificity protein phosphatase 6 (Homo sapiens) (Q16828 whole entry, looked up): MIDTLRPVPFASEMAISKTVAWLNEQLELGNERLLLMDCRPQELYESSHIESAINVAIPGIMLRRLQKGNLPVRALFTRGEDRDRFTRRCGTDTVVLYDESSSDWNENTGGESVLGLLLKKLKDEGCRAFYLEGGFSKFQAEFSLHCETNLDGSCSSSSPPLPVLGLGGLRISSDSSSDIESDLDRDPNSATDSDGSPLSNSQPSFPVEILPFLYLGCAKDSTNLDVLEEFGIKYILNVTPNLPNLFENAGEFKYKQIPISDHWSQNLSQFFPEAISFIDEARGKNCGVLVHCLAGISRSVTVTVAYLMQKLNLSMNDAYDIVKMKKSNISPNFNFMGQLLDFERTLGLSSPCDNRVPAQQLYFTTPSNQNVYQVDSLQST
Chain of Voltage-gated potassium channel subunit beta-2 (Rattus norvegicus) (P62483 whole entry, looked up): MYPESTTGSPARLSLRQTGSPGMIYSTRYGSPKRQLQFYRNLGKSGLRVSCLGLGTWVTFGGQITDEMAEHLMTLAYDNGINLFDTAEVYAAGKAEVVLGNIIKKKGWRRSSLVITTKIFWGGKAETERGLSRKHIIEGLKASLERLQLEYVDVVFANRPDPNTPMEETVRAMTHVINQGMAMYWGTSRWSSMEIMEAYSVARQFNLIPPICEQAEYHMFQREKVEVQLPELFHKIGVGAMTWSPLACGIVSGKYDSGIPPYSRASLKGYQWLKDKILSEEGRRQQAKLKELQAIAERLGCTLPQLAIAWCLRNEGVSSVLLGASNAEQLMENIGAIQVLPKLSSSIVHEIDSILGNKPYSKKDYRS
Chain of Solute carrier family 12 member 5 (Homo sapiens) (Q9H2X9 whole entry, looked up): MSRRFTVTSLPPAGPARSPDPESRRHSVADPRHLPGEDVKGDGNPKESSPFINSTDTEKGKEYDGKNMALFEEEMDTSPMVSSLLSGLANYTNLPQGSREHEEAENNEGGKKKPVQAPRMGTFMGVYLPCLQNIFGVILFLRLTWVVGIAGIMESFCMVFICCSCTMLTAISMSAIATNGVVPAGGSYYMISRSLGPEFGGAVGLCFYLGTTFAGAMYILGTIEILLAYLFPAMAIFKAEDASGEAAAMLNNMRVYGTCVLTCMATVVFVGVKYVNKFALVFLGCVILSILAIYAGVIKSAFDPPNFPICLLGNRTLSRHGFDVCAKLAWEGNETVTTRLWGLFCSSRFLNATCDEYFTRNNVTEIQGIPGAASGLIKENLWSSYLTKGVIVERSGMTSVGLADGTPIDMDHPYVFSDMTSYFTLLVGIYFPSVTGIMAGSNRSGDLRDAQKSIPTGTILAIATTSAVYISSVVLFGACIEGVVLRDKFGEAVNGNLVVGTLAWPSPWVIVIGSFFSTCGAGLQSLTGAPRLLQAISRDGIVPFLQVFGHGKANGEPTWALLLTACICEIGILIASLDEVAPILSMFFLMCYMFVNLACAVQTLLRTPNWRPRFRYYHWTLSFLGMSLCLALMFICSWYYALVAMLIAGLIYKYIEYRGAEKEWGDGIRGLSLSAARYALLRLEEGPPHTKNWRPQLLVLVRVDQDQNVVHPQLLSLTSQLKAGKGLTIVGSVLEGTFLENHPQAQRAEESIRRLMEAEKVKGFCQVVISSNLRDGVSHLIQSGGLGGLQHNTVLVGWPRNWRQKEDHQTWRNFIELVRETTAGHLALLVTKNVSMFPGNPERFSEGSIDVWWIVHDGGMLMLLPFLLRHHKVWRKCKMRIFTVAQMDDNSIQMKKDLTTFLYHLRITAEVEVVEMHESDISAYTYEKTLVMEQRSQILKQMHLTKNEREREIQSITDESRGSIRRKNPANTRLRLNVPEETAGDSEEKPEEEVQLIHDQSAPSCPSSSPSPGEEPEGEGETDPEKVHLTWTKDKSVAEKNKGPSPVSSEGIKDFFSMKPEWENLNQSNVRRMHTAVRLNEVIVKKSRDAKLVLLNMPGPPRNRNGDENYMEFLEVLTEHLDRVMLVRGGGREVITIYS

As for `CCCCOc1ccc(CC(=O)NO)cc1`, the cell count in experiment [1] turned out to be 619. The inhibition in experiment [1] is -10.2% (inactive); in [3], -41.8% (inactive); in experiment [5] it was -0.493% (inactive); in experiment [9] it was 7.46% (inactive); in [10] it was 13.6% (inactive); in experiment [11] it was 31.2% (inactive). Further, in experiment [2], the inhibition of aggregation is -11.8% (inactive). For the same molecule, the nuclei count was 91% in experiment [2] and 111% in [3]. The values for the z-score in experiment [4] (setting [17]), in experiment [4] (setting [18]) and in experiment [4] (setting [19]) were -0.368, -0.467 and -0.347, respectively. Moreover, the fluorescence slope in [6] is -0.547 (inactive). Besides, the NADPH fluorescence slope in experiment [7] is -4.3e-05 (inactive). In experiment [8], the slope was 0.00497 (inactive).

`CCOC(=O)c1ccccc1N1C(=O)C2Sc3[nH]c(=O)sc3C(/C=C/c3ccccc3)C2C1=O` (centres undefined): the normalised thallium flux (F/F0 slope) in experiment [12] was 0.00694 (inactive). For the same molecule, the normalized thallium flux in experiment [13] was 0.0266 (active). Also, in experiment [14], the thallium flux rate (normalised fluorescence) was 0.00732 (inactive). Further, the raw Tl+ flux slope (below DMSO = inhibition, above = activation) in experiment [15] was 0.00834 (active). Also, the thallium flux slope in experiment [16] was 0.0106 (inactive).

Regarding `c1ccc(-c2nnc(OCCN3CCOCC3)c3ccccc23)cc1`, the cell count in [1] was determined as 493. Besides, the inhibition is -3.3% (inactive) in experiment [1]; -85.3% (inactive) in experiment [3]; -5.26% (inactive) in experiment [5]; -11.2% (inactive) in experiment [9]; 15.1% (inactive) in experiment [10]; 20.9% (inactive) in experiment [11]. Further, the inhibition of aggregation in experiment [2] is 18.6% (inactive). The nuclei count stood at 114% in [2] and 126% in experiment [3]. Further, the z-score in [4] (setting [17]) came out at 0.666; in experiment [4] (setting [18]), 0.289; in [4] (setting [19]), 1.89. The fluorescence slope in experiment [6] is -0.415 (inactive). Besides, the NADPH fluorescence slope in experiment [7] is -0.000176 (inactive). Moreover, the slope in experiment [8] is 0.00622 (inactive).

In the case of `O=C(CSc1cccc2cccnc12)N/N=C/c1cccnc1`, the normalized thallium flux in “PubChem AID 1714” is 0.0504 (active); in experiment [13], 0.0285 (inactive). Further, in [14], the thallium flux rate (normalised fluorescence) is 0.0251 (active). Also, the raw Tl+ flux slope (below DMSO = inhibition, above = activation) in [15] was 0.0449 (active). The thallium flux slope in experiment [16] is 0.0116 (active).

Take `CCn1c(SCC(=O)c2ccc3ccccc3c2)nnc1-c1cccs1`: in experiment [12], the normalised thallium flux (F/F0 slope) is 0.00706 (inactive). Also, the normalized thallium flux in experiment [13] is 0.0307 (inactive). The thallium flux rate (normalised fluorescence) in experiment [14] was 0.00707 (inactive). The raw Tl+ flux slope (below DMSO = inhibition, above = activation) in experiment [15] is 0.0159 (active). Further, in experiment [16], the thallium flux slope was 0.0101 (inactive).

For `COc1ccc(C(=O)Cn2c(N3CCCCC3)nc3c2c(=O)n(C)c(=O)n3C)cc1OC`, in experiment [1], the cell count came out at 537. For the same molecule, the inhibition in experiment [1] was 4.7% (inactive); in experiment [3], -58.1% (inactive); in [5], 3.5% (inactive); in [9] it was 12.6% (inactive); in experiment [10], 14.5% (inactive); in [11], 12.6% (inactive). Besides, in experiment [2], the inhibition of aggregation was 12.9% (inactive). The nuclei count was 90.8% in experiment [2] and 115% in experiment [3]. Moreover, the z-score in experiment [4] (setting [17]) was -0.186; in experiment [4] (setting [18]) it was 0.344; in experiment [4] (setting [19]) it was 0.238. For the same molecule, in [6], the fluorescence slope was -0.424 (inactive). For the same molecule, the NADPH fluorescence slope in experiment [7] was -9.5e-05 (inactive). For the same molecule, in experiment [8], the slope was 0.00577 (inactive).

`C[C@@H](C(=O)Nc1ccc2ccccc2c1)[C@@H]1C[C@@]1(C)[C@@H](NC(=O)c1cccnc1)c1ccccc1`: in [12], the normalised thallium flux (F/F0 slope) is 0.00785 (inactive). In addition, in experiment [13], the normalized thallium flux was 0.0226 (active). In addition, the thallium flux rate (normalised fluorescence) in experiment [14] was 0.00775 (inactive). The raw Tl+ flux slope (below DMSO = inhibition, above = activation) in [15] is 0.0135 (active). The thallium flux slope in experiment [16] is 0.0098 (inactive).

In the case of `CCc1cc(=O)oc2c(CN3CCN(C)CC3)c(O)c(Cl)cc12`, the cell count in experiment [1] amounted to 430. For the same molecule, the inhibition in experiment [1] was 3.2% (inactive); in experiment [3], -40.7% (inactive); in [5], 26.3% (inactive); in experiment [9] it was 13.3% (inactive); in experiment [10], 16.8% (inactive); in experiment [11] it was 22.6% (inactive). Further, in [2], the inhibition of aggregation is 27.8% (inactive). Besides, the nuclei count was found to be 85.9% in experiment [2] and 101% in [3]. Moreover, the values for the z-score in [4] (setting [17]), in experiment [4] (setting [18]) and in experiment [4] (setting [19]) were 1.84, 0.822 and -1.78, respectively. Besides, the fluorescence slope in experiment [6] was -0.266 (inactive). Besides, in experiment [7], the NADPH fluorescence slope was -4.4e-05 (inactive). In experiment [8], the slope is 0.00532 (inactive).
